Test results published in PubChem BioAssay (NCATS).
Inconclusive results are not listed. Calls of active or inactive are those of the source. Unless noted, the rule behind the calls is not given here.

Legend:
[1] = qHTS profiling of the MIPE4 collection as inhibitors of Plasmodium falciparum (3D7) proliferation (AID 743344);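 note: scaled between DMSO vehicle wells and 0.29 µM artemisinin as full inhibition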; settings: P. falciparum 3D7 in erythrocytes, SYBR Green DNA fluorescence, 72 h; at 28.5 µM unless noted
Procedure, shortened: (§1)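 Parasite DNA was quantified by SYBR Green I fluorescence (ex 485, em 535 nm) after overnight lysis in saponin/Triton buffer at room temperature. Cultures at 0.3% parasitemia and 2.5% hematocrit were first exposed to compound for 72 h at 37 C; signals were normalised to artemisinin (0.29 uM) and vehicle wells.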

[2] = qHTS profiling of the MIPE4 collection as inhibitors of Plasmodium falciparum (DD2) proliferation (AID 743345); settings: P. falciparum Dd2 in erythrocytes, SYBR Green DNA, 72 h; at 28.5 µM unless noted
Procedure, shortened: as §1

[3] = qHTS profiling of the MIPE4 collection as inhibitors of Plasmodium falciparum (DD2) proliferation (Rep 2) (AID 743346); settings: P. falciparum Dd2 in erythrocytes, SYBR Green DNA, 72 h; at 28.5 µM unless noted
Procedure, shortened: as §1

[4] = qHTS profiling of the MIPE4 collection as inhibitors of Plasmodium falciparum (HB3) proliferation (AID 743347);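 note: plate controls were DMSO vehicle wells for no effect and artemisinin wells for full effect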; settings: P. falciparum HB3 in erythrocytes, SYBR Green DNA, 72 h; at 28.5 µM unless noted
Procedure, shortened: as §1

[5] = High-throughput drug toxicity screening in the BPDCN cell line Gen2.2 (AID 1224824); settings: Gen2.2 BPDCN cells; at 45.8 µM (top of the series) unless noted;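 note: cells exposed to compounds for 48 h before reading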
Procedure, shortened: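 CellTiter-Glo luminescence read after 48 h compound exposure at 37 C defines viability; percent activity set with DMSO as 100% and bortezomib (9.2 uM final) as 0%. 500 exponentially growing cells per well, RPMI plus 10% FBS.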

[6] = High-throughput drug toxicity screening in the BPDCN cell line Cal-1 (AID 1224825); settings: Cal-1 BPDCN cell viability, qHTS; at 45.8 µM (top of the series) unless noted
Procedure, shortened: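 Percent activity derived from CellTiter-Glo luminescence, scaling DMSO to 100% and 9.2 uM final bortezomib to 0%. BPDCN Cal-1 cells (500/well, RPMI plus 10% FBS) incubated with compounds 48 hours at 37C before reading.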

[7] = qHTS assay for measurement of the activity of small molecule inhibitors on Zika virus induced Caspase-3 activity in human iPSC derived neural progenitor cells (hNPCs) (AID 1224857; active = well fitted curve in the direction sought with a large enough effect; an effect the other way counts as inactive or inconclusive; note: % of control where 0% means no effect; nearly all actives have a fitted effect of over 65% in size)
Procedure, shortened: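 Caspase-3/7 induction by a 6-hour ZIKV infection was quantified with a luminescent Caspase-Glo 3/7 reagent incubated 30 minutes at room temperature. Compounds were preincubated with hNPCs for 1 hour; inhibition was calculated against uninfected and infected control wells.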

[8] = qHTS assay for measurement of the activity of small molecule inhibitors on Zika virus induced Caspase-3 activity in human astrocytoma cells (AID 1224859; active = well fitted curve in the direction sought with a large enough effect; an effect the other way counts as inactive or inconclusive;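 note: plate controls were ZIKV-infected untreated cells for no effect and uninfected cells for full effect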)
Procedure, shortened: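 In SNB-19 cells plated at 250 cells/well and grown 16-20 h, compounds were applied 1 h before ZIKV (2 FFU/cell). Six hours later caspase-3/7 luminescence was recorded.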

[9] = qHTS Screen of the MIPE 4.0 Collection Against Ewings Sarcoma (EW8) (AID 1259255; active = well fitted curve in the direction sought with a large enough effect; an effect the other way counts as inactive or inconclusive; note: potency is the fitted concentration of half-maximal effect; nearly all actives have a fitted effect of over 35% in size)
Procedure, shortened: (§2)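 Cells plated in serum-containing RPMI (5% FBS) and treated with compound dilutions for 48 h. Readout luminescent viability; normalization relied on vehicle (no inhibition) and media-only columns (full inhibition).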

[10] = qHTS Screen of the MIPE 4.0 Collection Against Ewings Sarcoma (TC32) (AID 1259256; active = well fitted curve in the direction sought with a large enough effect; an effect the other way counts as inactive or inconclusive; note: nearly all actives have a fitted effect of over 45% in size; note: potency is the fitted concentration of half-maximal effect)
Procedure, shortened: as §2

[11] = qHTS profiling for inhibitors of Plasmodium falciparum (HB3) proliferation (AID 743324; active = well fitted curve in the direction sought with a large enough effect; an effect the other way counts as inactive or inconclusive;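 note: 100% = DMSO vehicle wells and 0% = artemisinin-treated control wells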); settings: Plasmodium falciparum HB3 blood-stage proliferation; at 28.7 µM (top of the series) unless noted
Procedure, shortened: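 SYBR Green fluorescence (485 ex/535 em) of lysed cultures, incubated overnight at room temperature in the dark, quantifies parasite DNA. Infected erythrocytes at 0.3% parasitemia and 2.5% hematocrit were exposed 72 h; values normalized to DMSO and 0.29 uM artemisinin controls.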

[12] = qHTS Screen of the MIPE 4.0 Collection Against Ewings Sarcoma (TC71) (AID 1259253; active = well fitted curve in the direction sought with a large enough effect; an effect the other way counts as inactive or inconclusive; note: potency is the fitted concentration of half-maximal effect; nearly all actives have a fitted effect of over 40% in size)
Procedure, shortened: as §2

[13] = qHTS assay to identify small molecule inhibitors of chordoma cells - UCH-1 (AID 1259355; active = well fitted curve in the direction sought with a large enough effect; an effect the other way counts as inactive or inconclusive; note: % is set by controls: 0 for no effect and ±100 for the full control effect; nearly all actives have a fitted effect of over 55% in size)
Procedure, shortened: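 800 cells/well, overnight attach; compounds pinned at 15 concs, then auranofin/camptothecin/doxorubicin/rubitecan/topotecan combo added; 48hr 37 C, 5% CO2; CellTiter-Glo, 30min RT, luminescence.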

[14] = qHTS assay to identify small molecule inhibitors of chordoma cells - UCH-2 (AID 1259356; active = well fitted curve in the direction sought with a large enough effect; an effect the other way counts as inactive or inconclusive; note: % is set by controls: 0 for no effect and ±100 for the full control effect)
[15] = Identifying Small Molecule Inhibitors of Pancreatic Cancer Stem Cells (SN12C, Adherent) (AID 1259358; active = well fitted curve in the direction sought with a large enough effect; an effect the other way counts as inactive or inconclusive;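 note: cell survival measured after 48 h of compound exposure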)
Procedure, shortened: (§3)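 Pre-formed 14-day tumor spheroids or adherent cells dosed and incubated 48 h, 37C, 5% CO2. Viability assessed by CellTiter-Glo.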

[16] = Identifying Small Molecule Inhibitors of Pancreatic Cancer Stem Cells (SN12C, Spheroid) (AID 1259360; active = well fitted curve in the direction sought with a large enough effect; an effect the other way counts as inactive or inconclusive; note: potency is the fitted concentration of half-maximal effect;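 for viability (% of control): 100% = DMSO-treated cells and 0% = wells without cells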); settings: Potency: SN12C spheroid viability
Procedure, shortened: (§4)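 Spheroids grown 14 days in stem cell media on hydrogel-coated nonadherent plates; 2D lines seeded directly. Compounds added after 4 h attachment, 48 h at 37C, 5% CO2; CellTiter-Glo luminescence normalized to DMSO (no inhibition) and no-cell wells (full inhibition).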

[17] = Identifying Small Molecule Inhibitors of Pancreatic Cancer Stem Cells (A278, Adherent) (AID 1259361; active = well fitted curve in the direction sought with a large enough effect; an effect the other way counts as inactive or inconclusive; note: nearly all actives have a fitted effect of over 35% in size;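 for viability (% of control): 100% = DMSO-treated cells and 0% = cell-free media-only wells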)
Procedure, shortened: as §3

[18] = Identifying Small Molecule Inhibitors of Pancreatic Cancer Stem Cells (A2780, Spheroid) (AID 1259357; active = well fitted curve in the direction sought with a large enough effect; an effect the other way counts as inactive or inconclusive;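 note: spheroids pre-formed over 14 days in stem cell medium on hydrogel; compound exposure lasted 48 h before the ATP luminescence read; 100% = DMSO treated cells and 0% = wells without cells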); settings: Potency: A2780 spheroid viability
Procedure, shortened: as §4

[19] = Identifying Small Molecule Inhibitors of Pancreatic Cancer Stem Cells (Panc1, Spheroid) (AID 1259359; active = well fitted curve in the direction sought with a large enough effect; an effect the other way counts as inactive or inconclusive;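 note: potency is the fitted concentration of half-maximal effect; compound exposure lasted 48 h before reading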)
Procedure, shortened: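 Endpoint: ATP-based luminescence, 48 h drug exposure. Bortezomib at 9.2 uM final as full-kill control; DMSO vehicle as negative control; activity normalized between vehicle and cell-free wells.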

CCCCC(C=O)NC(=O)C(CC(C)C)NC(=O)OCc1ccccc1 (stereo not given)
parasite growth, % of DMSO control [1]: 4.5%
parasite growth remaining, % of DMSO control (lower = more inhibition) [2]: 8.7%
parasite growth, % of control (lower = inhibition) [3]: 9.29%
growth, % of control [4]: 4.08%
cell viability, % of control (lower = more cytotoxic) [5]: 52.9%
viability (% of control) [6]: 62.2%
Potency [7]: inactive
Potency [8]: inactive
Potency [9]: 11.8 µM (active)
Potency [10]: inactive

COc1cc2c(cc1OC)CC(=O)N(CCCN(C)C[C@H]1Cc3cc(OC)c(OC)cc31)CC2
remaining proliferation (% of control), lower = more inhibition [11]: 77.1%
parasite growth, % of DMSO control [1]: 92%
parasite growth remaining, % of DMSO control (lower = more inhibition) [2]: 98.4%
parasite growth, % of control (lower = inhibition) [3]: 55.5%
growth, % of control [4]: 79.8%
cell viability, % of control (lower = more cytotoxic) [5]: 163%
viability (% of control) [6]: 106%
Potency [7]: inactive
Potency [8]: inactive
Potency [12]: 16.6 µM (active)
outcome [13]: inactive
outcome [14]: inactive
Potency [15]: inactive
Potency [16]: inactive
IC50 (viability decrease) [17]: inactive

CN(C)CCOc1cc(-c2cn[nH]c2)ccc1NC(=O)C1COc2ccccc2O1 (stereo not given)
parasite growth, % of DMSO control [1]: 29.9%
parasite growth remaining, % of DMSO control (lower = more inhibition) [2]: 61.4%
parasite growth, % of control (lower = inhibition) [3]: 32.4%
growth, % of control [4]: 38.6%
cell viability, % of control (lower = more cytotoxic) [5]: 73.4%
viability (% of control) [6]: 34.9%
Potency [7]: inactive
Potency [8]: inactive
Potency [10]: 11.8 µM (active)

CN(C(Cc1ccc(OS(=O)(=O)c2cccc3cnccc23)cc1)C(=O)N1CCN(c2ccccc2)CC1)S(=O)(=O)c1cccc2cnccc12 (stereo not given)
parasite growth, % of DMSO control [1]: 6.17%
parasite growth remaining, % of DMSO control (lower = more inhibition) [2]: 7.38%
parasite growth, % of control (lower = inhibition) [3]: 10.8%
growth, % of control [4]: 8.15%
cell viability, % of control (lower = more cytotoxic) [5]: 116%
viability (% of control) [6]: 85.3%
Potency [7]: inactive
Potency [8]: inactive
Potency [9]: 14.8 µM (active)
Potency [10]: 16.6 µM (active)

NC(=O)c1nnn(Cc2cc(Cl)c(C(=O)c3ccc(Cl)cc3)c(Cl)c2)c1N
parasite growth, % of DMSO control [1]: 23.3%
parasite growth remaining, % of DMSO control (lower = more inhibition) [2]: 33.4%
parasite growth, % of control (lower = inhibition) [3]: 37%
growth, % of control [4]: 6.97%
cell viability, % of control (lower = more cytotoxic) [5]: 390%
viability (% of control) [6]: 45.1%
Potency [7]: inactive
Potency [12]: 18.7 µM (active)
Potency [9]: 26.4 µM (active)
Potency [10]: 20.9 µM (active)

CC1=C[C@@H]2[C@@H]([C@@H](O)C[C@@]3(C)[C@H]2C[C@@H](C)[C@]3(O)C(=O)CO)[C@@]2(C)Cc3cnn(-c4ccccc4)c3C=C12
remaining proliferation (% of control), lower = more inhibition [11]: 0.0764%
parasite growth, % of DMSO control [1]: 33.4%
parasite growth remaining, % of DMSO control (lower = more inhibition) [2]: 8.93%
growth, % of control [4]: 11.6%
cell viability, % of control (lower = more cytotoxic) [5]: 24.4%
viability (% of control) [6]: 32.5%
Potency [7]: inactive
Potency [8]: inactive
Potency [10]: 23.5 µM (active)
Potency [18]: inactive
Potency [19]: 20.9 µM (active)
Potency [16]: 26.4 µM (active)
IC50 (viability decrease) [17]: 20.9 µM (active)

N[C@@H](CC(=O)N1CCn2c(nnc2C(F)(F)F)C1)Cc1cc(F)c(F)cc1F
parasite growth, % of DMSO control [1]: 94.7%
parasite growth remaining, % of DMSO control (lower = more inhibition) [2]: 104%
parasite growth, % of control (lower = inhibition) [3]: 84.5%
growth, % of control [4]: 104%
cell viability, % of control (lower = more cytotoxic) [5]: 162%
viability (% of control) [6]: 111%
Potency [7]: inactive
Potency [8]: inactive
Potency [9]: 18.7 µM (active)
Potency [10]: 23.5 µM (active)

Cc1c(-c2cccc3c(CCCOc4cccc5ccccc45)c(C(=O)O)n(Cc4cccnc4)c23)c(COc2ccc(N3CCN([S+](=O)([O-])N(C)C)CC3)cc2)nn1C
parasite growth, % of DMSO control [1]: 5.78%
parasite growth remaining, % of DMSO control (lower = more inhibition) [2]: 7.43%
parasite growth, % of control (lower = inhibition) [3]: 15.4%
growth, % of control [4]: 4.06%
cell viability, % of control (lower = more cytotoxic) [5]: 121%
viability (% of control) [6]: 86.1%
Potency [7]: inactive
Potency [8]: inactive
Potency [10]: 18.7 µM (active)

CO[C@H]1/C=C\O[C@@]2(C)Oc3c(C)c(O)c4c(O)c(c(C=NN5CCN(C6CCCC6)CC5)c(O)c4c3C2=O)NC(=O)C(C)=CC=C[C@H](C)[C@H](O)[C@@H](C)[C@@H](O)[C@@H](C)[C@H](OC(C)=O)[C@H]1C
parasite growth, % of DMSO control [1]: 4.38%
parasite growth remaining, % of DMSO control (lower = more inhibition) [2]: 6.13%
parasite growth, % of control (lower = inhibition) [3]: 8.54%
growth, % of control [4]: 2.45%
cell viability, % of control (lower = more cytotoxic) [5]: 1.16%
viability (% of control) [6]: 0.727%
Potency [7]: inactive
Potency [8]: inactive
Potency [10]: inactive

O=C(O)Cc1cccc(OCCCN(Cc2cccc(C(F)(F)F)c2Cl)CC(c2ccccc2)c2ccccc2)c1
remaining proliferation (% of control), lower = more inhibition [11]: 5.3%
parasite growth, % of DMSO control [1]: 20.8%
parasite growth remaining, % of DMSO control (lower = more inhibition) [2]: 42.2%
parasite growth, % of control (lower = inhibition) [3]: 18.9%
growth, % of control [4]: 15.4%
cell viability, % of control (lower = more cytotoxic) [5]: 170%
viability (% of control) [6]: 117%
Potency [7]: inactive
Potency [8]: inactive
Potency [9]: 20.9 µM (active)
Potency [10]: 20.9 µM (active)
Potency [15]: inactive

C[C@@]1(C(=O)Nc2ccc(F)nc2)CCCN1c1nc(Nc2cc(C3CC3)[nH]n2)c2cccn2n1
parasite growth, % of DMSO control [1]: 10.3%
parasite growth remaining, % of DMSO control (lower = more inhibition) [2]: 14.6%
parasite growth, % of control (lower = inhibition) [3]: 23.8%
growth, % of control [4]: 4.94%
cell viability, % of control (lower = more cytotoxic) [5]: 131%
viability (% of control) [6]: 17.3%
Potency [7]: inactive
Potency [8]: inactive
Potency [9]: 1.05 µM (active)
Potency [10]: 0.418 µM (active)

CN(C)CC[C@H](CSc1ccccc1)Nc1ccc(S(=O)(=O)NC(=O)c2ccc(N3CCN(Cc4ccccc4-c4ccc(Cl)cc4)CC3)cc2)cc1[N+](=O)[O-]
remaining proliferation (% of control), lower = more inhibition [11]: 41.4%
parasite growth, % of DMSO control [1]: 34%
parasite growth remaining, % of DMSO control (lower = more inhibition) [2]: 61.7%
growth, % of control [4]: 4.32%
cell viability, % of control (lower = more cytotoxic) [5]: 8.88%
viability (% of control) [6]: 4.81%
Potency [7]: inactive
Potency [8]: inactive
Potency [9]: 16.6 µM (active)
Potency [10]: 4.18 µM (active)

CC=C(C(=CC)c1ccc(O)cc1)c1ccc(O)cc1
parasite growth, % of DMSO control [1]: 61.7%
parasite growth remaining, % of DMSO control (lower = more inhibition) [2]: 94.2%
parasite growth, % of control (lower = inhibition) [3]: 67.7%
growth, % of control [4]: 70.1%
cell viability, % of control (lower = more cytotoxic) [5]: 43.4%
viability (% of control) [6]: 26.7%
Potency [7]: inactive
Potency [8]: inactive
